Screening results as filed in PubChem.
Tb PYK inh = qHTS of Trypanosoma Brucei Inhibitors | pyruvate kinase (Trypanosoma brucei), Q57TT1 | TbPYK enzyme, Kinase-Glo Plus ATP luminescence, 45 min | Potency, µM (titrated, usually from 76.8 µM), for the others: top-dose activity, negative = inhibition, usual class: inhibitors | actives 0.12% (n = 410,000) | AID 624173, 2012; note: potency is the fitted concentration of half-maximal effect; nearly all actives have a fitted effect of over 50% in size
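TbPYK + substrate in 50 mM TEA pH 7.2, 100 mM KCl, 10 mM MgCl2, 0.05% BSA, 0.01% Tween-20; cpd pinned; ADP 130 uM final; 45 min RT; Kinase-Glo Plus 10 min; luminescence endpoint.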
VACV Venus inh = qHTS for Stage-Specific Inhibitors of Vaccinia Orthopoxvirus: Venus Reporter Primary qHTS; Vaccinia virus Venus reporter expression, fluorescence; Potency, µM (series often up to 36.5 µM), for inactives: at the top dose activity change, negative = inhibition, hits mostly inhibitors; actives 0.46% (n = 330,000); AID 720580, 2013; calls by dose curve; tested in A549 cells; note: potency is the fitted concentration of half-maximal effect; nearly all actives have a fitted effect of over 30% in size
LmPK inhibitor = qHTS Assay for Inhibitors of Leishmania Mexicana Pyruvate Kinase (LmPK); Q27686; purified LmPK, Kinase-Glo ATP luminescence, 1 h; Potency, µM (doses to about 57.5 µM), inactives show at the top dose activity change, negative = inhibition, usual class: inhibitors; actives 0.37% (n = 290,000); AID 1721, 2009; note: potency is the fitted concentration of half-maximal effect
Target sequence (Q27686 whole entry, looked up): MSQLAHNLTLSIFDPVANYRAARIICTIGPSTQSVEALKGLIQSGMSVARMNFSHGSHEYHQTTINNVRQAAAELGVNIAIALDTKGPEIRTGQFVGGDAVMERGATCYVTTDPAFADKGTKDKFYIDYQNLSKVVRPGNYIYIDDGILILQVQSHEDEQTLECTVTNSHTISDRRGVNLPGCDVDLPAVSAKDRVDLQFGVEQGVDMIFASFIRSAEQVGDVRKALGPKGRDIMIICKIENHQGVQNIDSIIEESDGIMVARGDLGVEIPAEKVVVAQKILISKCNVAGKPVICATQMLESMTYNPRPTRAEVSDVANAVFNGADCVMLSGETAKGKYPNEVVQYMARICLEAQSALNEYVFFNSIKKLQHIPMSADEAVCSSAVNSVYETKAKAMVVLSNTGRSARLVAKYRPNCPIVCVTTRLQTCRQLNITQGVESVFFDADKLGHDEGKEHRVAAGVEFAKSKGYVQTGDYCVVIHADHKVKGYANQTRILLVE
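qHTS format; LmPK 0.1 nM; substrates PEP 0.5 mM and ADP 0.1 mM. One-hour room-temperature incubation, then coupled luciferase luminescence; 0.5 nM enzyme wells mark activation.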
HCMV antiviral = qHTS Assay for inhibitors of the human cytomegalovirus (HCMV); AID 1259415, 2018; activity change, negative = inhibition, % at 57.5 µM; actives 4.5% (n = 410,000); HFF cells, HCMV-luciferase reporter, 72 h; stronger effect = lower value; in the data active = activity change below about -60%; inconclusive = no clear call, values can overlap the other calls; inactive = above about -39%
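Human foreskin fibroblasts infected with luciferase-reporter HCMV at MOI 1 PFU/cell, compounds at two doses. Luciferase measured 72 h post infection; normalized to buffer-only basal and Salinomycin (10uM) controls.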
Vaccinia mCherry = qHTS for Stage-Specific Inhibitors of Vaccinia Orthopoxvirus: mCherry Reporter Primary qHTS; Vaccinia virus mCherry reporter infection, fluorescence; Potency, µM (doses to about 36.5 µM), without a hit: at the highest dose activity change, negative = inhibition, most hits filed as inhibitors; actives 0.63% (n = 310,000); AID 720579, 2013; calls by dose curve; tested in A549 cells; note: potency is the fitted concentration of half-maximal effect; nearly all actives have a fitted effect of over 35% in size
* marks the source's active call; other numbers are inactive results; i = inactive; ? = inconclusive; nt = no result given; [ ] = remark or other dose. A selection: hits, their analogues and other compounds. The true share with any hit is near 5%. Unless noted, calls come from the whole dose curve; as a rule, active = well fitted curve in the direction sought with a large enough effect; inconclusive = small, poorly fitted or top-dose-only effect, or another doubt; inactive = no such curve, though single readings can be large; an effect the other way counts as inactive or inconclusive. % is set by controls: 0 for no effect and ±100 for the full control effect.

SMILES	Tb PYK inh	VACV Venus inh	LmPK inhibitor	HCMV antiviral	Vaccinia mCherry
O=C(CCSCc1cccc(Cl)c1)N1CCN(c2ccc(Cl)cc2)CC1	-5%	0%	nt	-63*	-3%
O=c1c2cc(NC(=S)NCc3cccnc3)ccc2nc2n1CCCCC2	8%	-15%	-6%	-21	-5%
Cc1cc(CSc2ccccc2)ccc1NC(=O)c1ccc(CN2CCOCC2)cc1	-6%	-28%	1%	-77*	-24%
COc1ccc(CC2NCC(O)C2OC(C)=O)cc1 (stereo unspecified)	-8%	0.11µM*	nt	-109*	0.0089µM*
Cc1cc(C)cc(NC(=O)c2ccc([N+](=O)[O-])o2)c1	-1%	?	0%	-34	?
S=c1[nH]nc(-c2cccc(Cl)c2)n1Cc1ccccc1	?	-1%	?	34	-1%
O=C(NCc1ccc(F)cc1)c1ccc2c(Cl)c3c(nc2c1)CCCC3	-2%	-9%[7.34 µM]	nt	-73*	-12%[7.34 µM]
CCN1CCc2c(sc(NC(=O)c3ccc(S(=O)(=O)N(CC)c4ccccc4)cc3)c2C(N)=O)C1	0%	11µM*	1%	-32	?
Cc1cccc(-n2c(-c3csc4ccccc34)n[nH]c2=S)c1	?	-8%	?	-70*	i
C=CCOC(=O)C1=C(C)N=C2SCCC(=O)N2C1/C=C/c1ccccc1 (stereo unspecified)	9%	nt	6%	-103*	nt
N#Cc1ccccc1NC(=O)CSc1ccc([N+](=O)[O-])cn1	-6%	7%	-5%	-66*	-17%
O=C(Oc1ccc([N+](=O)[O-])cc1)C1CC(=O)N(c2ccc3c(c2)OCCO3)C1 (stereo unspecified)	2%	-10%	nt	-100*	i
CN(C)CCCn1c2c3ccccc3ccc2c2oc(=O)c3ccccc3c21	-7%	?	nt	-92*	22µM*
COc1cccc(CN(C)C(=O)c2cc(COc3ccc4ncccc4c3)on2)c1	-2%	-8%	11%	-86*	-10%
CS(=O)(=O)c1cccc(C(=O)Nc2ccc(S(=O)(=O)N3CCCCC3)cc2)c1	2%	-30%	nt	-63*	-9%
COCCNC(=O)c1c[nH]c2ccc(S(=O)(=O)N3CCc4ccccc43)cc2c1=O	-3%	5.6µM*	1%	?	?
CCC(C)NC(=O)Cn1c(=O)cc(-c2ccccc2)c2c(C)nn(C)c21 (stereo unspecified)	-1%	-15%	nt	8	-10%
CCc1nc(N2CCC3(CC2)OCCO3)c2nnn(Cc3ccccc3Cl)c2n1	-3%	-21%	-5%	-4	-1%
CCN(CC1CCCO1)C(=O)c1cc(COc2ccc(F)cc2F)on1 (stereo unspecified)	-11%	-19%	1%	-8	-6%
Cc1ccc(NC(=O)C2CCN(c3nnc(C)c4c(C)n(-c5ccccc5)nc34)CC2)cc1Cl	0%	-5%	nt	2	-11%
Cc1ccc(OCCC(=O)Nc2ccc3c(c2)OCO3)cc1	0%	nt	nt	-34	nt
CC(C)CCn1c(=O)c(C(=O)Nc2ccccc2S(N)(=O)=O)c(O)c2ccccc21	0%	?	-3%	-97*	?
CC(C)OC(=O)n1c(=S)oc2ccccc21	-6%	-15%	9%	22	-4%
O=C(Nc1ccc(Cl)c(Cl)c1)Nc1ccccc1C(=O)O	-7%	-1%	-14%	-79*	-18%
Cc1cc(-c2n[nH]c(=S)n2/N=C/c2ccc(Cl)c([N+](=O)[O-])c2)n[nH]1	?	?	-1%	-33	?
SMILES	Tb PYK inh	VACV Venus inh	LmPK inhibitor	HCMV antiviral	Vaccinia mCherry
COc1ccc(-c2oc(=O)c3cc(OC)c(OC)cc3c2C#CCCCO)cc1	2%	-28%	nt	26	?
CCCCn1c(=O)[nH]c(=O)c2c1nc(-c1ccc(C)c([N+](=O)[O-])c1)n2CC	0%	-10%	-8%	66	i
CC(Sc1nnc(N)s1)c1ccccc1Cl (stereo unspecified)	-9%	-3%	-7%	-13	-7%
COc1cccc(C2C(C(=O)Nc3ccccc3)=C(C)Nc3nc(-c4ccccc4)nn32)c1OC (stereo unspecified)	3%	-5%	nt	69	-15%
CCNC(=O)OCCC12CC3CC(CC(C3)C1)C2	0%	-4%	-4%	33	-13%
CN(C(=O)CSc1nc2c(c(=O)[nH]1)CCC2)c1ccccc1	0%	nt	2%	9	nt
CC(C)Nc1ncnc2ccc(Br)cc12	-6%	?	0%	-96*	?
CC1CCN(S(=O)(=O)c2ccc(NC(=O)c3ccncc3)cc2)CC1	-1%	-23%	-24%	-64*	-29%
COC(=O)c1ccccc1	nt	nt	nt	22	nt
Cc1ccc(NC(=O)CCc2ccc(S(=O)(=O)NC3CCCCC3)cc2)cc1	5%	-18%	8%	-17	nt
CCOC(=O)C1(C)CCCN(C(=O)c2cc(C)on2)C1 (stereo unspecified)	-3%	-3%	nt	-7	4%
CCC1C/C(=C\c2cc(OC)c(OC)cc2OC)C(=O)/C(=C/c2cc(OC)c(OC)cc2OC)C1 (stereo unspecified)	-5%	nt	0%	nt	nt
CCOC(=O)/C(C#N)=C\c1cccnc1	2%	-1%	-6%	-34	-9%
CC(=O)Nc1ccc(S(=O)(=O)Nc2ccc(Cl)cn2)cc1	3%	-2%	9%	-1	-13%
Cc1cc(N2CCN(C)CC2)nc2ccc(NC(=O)c3ccc(C(C)(C)C)cc3)cc12	-9%	14µM*	nt	-106*	?
CC(C)CC(NC(=O)CCl)c1ccccc1 (stereo unspecified)	-9%	-12%	-1%	?	i
Cc1ccc2c(c1)c1n[nH]c(=S)nc1n2CCc1ccccc1	-3%	nt	-6%	-93*	nt
O=C(COC(=O)/C=C/c1cccc(Br)c1)Nc1cccc(S(=O)(=O)NC2=NCCC2)c1	0%	nt	nt	19	nt
